In PubChem BioAssay AID1159580 (chemical genetic matrix, 2015):
In all, about 5,500 compounds went through this assay and about 2,000 (36%) were called active. Another 18% or so got no clear call; they are omitted. Rule as the data show it: active = normalized growth mostly below about 0.91 (no sharp cut-off); inconclusive = no clear call, values can overlap the other calls; inactive = mostly above about 0.92. The list shows a part of the results.

Experiment: chemical genetic growth profiling, strain panel (AID 1159580);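 also: tested at 20 µM; growth read once vehicle control cultures reached saturation at 30 °C; 1 = growth at the plate median or of vehicle wells; lower values mean less growth of the strain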
Details: growth OD

Measured: normalized growth

COc1cc2c(cc1OC)C(=O)C(CC1CCN(Cc3ccccc3)CC1)C2 (stereo not given)
active: S. cerevisiae deletion strains, locus YJR075W, strain HOC1, hits give low values 0.778 | S. cerevisiae deletion strains, locus YLR058C, strain SHM2, hits give low values 0.874 | S. cerevisiae deletion strains, locus YLR262C, strain YPT6 (second series), hits give low values 0.589 | S. cerevisiae deletion strains, locus YLR268W, strain sec22, hits give low values 0.837 | S. cerevisiae deletion strains, locus YLR418C, strain cdc73, hits give low values 0.737 | S. cerevisiae deletion strains, locus YML032C, strain rad52, hits give low values 0.675 | S. cerevisiae deletion strains, locus YMR223W, strain ubp8, hits give low values 0.86 | S. cerevisiae deletion strains, locus YNL067W, strain RPL9B, hits give low values 0.787 | S. cerevisiae deletion strains, locus YNL233W, strain BNI4, hits give low values 0.75 | S. cerevisiae deletion strains, locus YNL250W, strain rad50, hits give low values 0.802 | S. cerevisiae deletion strains, locus YNL307C, strain MCK1, hits give low values 0.665 | S. cerevisiae deletion strains, locus YNR052C, strain pop2, hits give low values 0.805 | S. cerevisiae deletion strains, locus YOL006C, strain TOP1, hits give low values 0.335 | S. cerevisiae deletion strains, locus YOR069W, strain VPS5, hits give low values 1.12 [resistant] | S. cerevisiae deletion strains, locus YOR184W, strain ser1, hits give low values 0.776 | S. cerevisiae deletion strains, locus YOR270C, strain vph1, hits give low values 0.608 | S. cerevisiae deletion strains, locus YPL055C, strain LGE1, hits give low values 0.738 | S. cerevisiae deletion strains, locus YPR163C, strain tif3, hits give low values 0.692 | S. cerevisiae deletion strains, strain wtn01, hits give low values 0.777 | S. cerevisiae strains, strain wild type, hits give low values 0.874
inactive: S. cerevisiae deletion strains, locus YJR066W, strain TOR1, hits give low values 0.94 | S. cerevisiae deletion strains, locus YKL009W, strain mrt4, hits give low values 0.986 | S. cerevisiae deletion strains, locus YKL068W, hits give low values 1 | S. cerevisiae deletion strains, locus YKL085W, strain MDH1 (second series), hits give low values 1.01 | S. cerevisiae deletion strains, locus YKL085W, strain MDH1, hits give low values 1.01 | S. cerevisiae deletion strains, locus YKL160W, strain elf1, hits give low values 0.933 | S. cerevisiae deletion strains, locus YKR001C, strain vps1, hits give low values 0.913 | S. cerevisiae deletion strains, locus YKR026C, strain gcn3, hits give low values 1.06 | S. cerevisiae deletion strains, locus YKR091W, strain srl3, hits give low values 0.981 | S. cerevisiae deletion strains, locus YLL001W, strain dnm1, hits give low values 0.993 | S. cerevisiae deletion strains, locus YLL026W, hits give low values 1 | S. cerevisiae deletion strains, locus YLL041C, strain sdh2, hits give low values 0.978 | S. cerevisiae deletion strains, locus YLR027C, strain aat2, hits give low values 0.963 | S. cerevisiae deletion strains, locus YLR039C, strain RIC1, hits give low values 0.772 | S. cerevisiae deletion strains, locus YLR102C, strain apc9, hits give low values 1 | S. cerevisiae deletion strains, locus YLR113W, strain HOG1, hits give low values 1.05 | S. cerevisiae deletion strains, locus YLR221C, strain rsa3, hits give low values 0.975 | S. cerevisiae deletion strains, locus YLR258W, strain gsy2, hits give low values 0.982 | S. cerevisiae deletion strains, locus YLR262C, strain YPT6, hits give low values 0.807 | S. cerevisiae deletion strains, locus YLR320W, strain mms22, hits give low values 0.928 | S. cerevisiae deletion strains, locus YLR330W, strain CHS5, hits give low values 0.953 | S. cerevisiae deletion strains, locus YLR342W, strain FKS1 (second series), hits give low values 0.909 | S. cerevisiae deletion strains, locus YLR342W, strain FKS1, hits give low values 0.989 | S. cerevisiae deletion strains, locus YLR357W, strain rsc2, hits give low values 1.13 | S. cerevisiae deletion strains, locus YLR370C, strain arc18, hits give low values 0.955 | S. cerevisiae deletion strains, locus YLR371W, strain rom2, hits give low values 0.986 | S. cerevisiae deletion strains, locus YLR384C, strain iki3, hits give low values 0.952 | S. cerevisiae deletion strains, locus YML016C, strain PPZ1, hits give low values 0.949 | S. cerevisiae deletion strains, locus YML120C, strain ndi1, hits give low values 0.973 | S. cerevisiae deletion strains, locus YML124C, strain tub3, hits give low values 1.02 | S. cerevisiae deletion strains, locus YMR058W, strain fet3, hits give low values 0.994 | S. cerevisiae deletion strains, locus YMR078C, strain ctf18, hits give low values 0.988 | S. cerevisiae deletion strains, locus YMR125W, strain sto1, hits give low values 0.94 | S. cerevisiae deletion strains, locus YMR129W, hits give low values 0.992 | S. cerevisiae deletion strains, locus YMR205C, strain PFK2, hits give low values 0.979 | S. cerevisiae deletion strains, locus YMR231W, strain pep5, hits give low values 0.996 | S. cerevisiae deletion strains, locus YMR263W, strain SAP30, hits give low values 0.936 | S. cerevisiae deletion strains, locus YMR307W, strain GAS1, hits give low values 0.971 | S. cerevisiae deletion strains, locus YNL071W, strain lat1, hits give low values 0.956 | S. cerevisiae deletion strains, locus YNL128W, strain TEP1, hits give low values 0.919 | S. cerevisiae deletion strains, locus YNL153C, strain GIM3, hits give low values 0.876 | S. cerevisiae deletion strains, locus YNL183C, strain NPR1, hits give low values 0.955 | S. cerevisiae deletion strains, locus YNL209W, strain ssb2, hits give low values 0.988 | S. cerevisiae deletion strains, locus YNL248C, strain rpa49, hits give low values 0.967 | S. cerevisiae deletion strains, locus YNL271C, strain bni1, hits give low values 0.977 | S. cerevisiae deletion strains, locus YNL298W, strain CLA4, hits give low values 0.918 | S. cerevisiae deletion strains, locus YNL322C, strain KRE1 (second series), hits give low values 0.981 | S. cerevisiae deletion strains, locus YNR049C, strain mso1, hits give low values 1.01 | S. cerevisiae deletion strains, locus YOL012C, strain htz1 1.03 | S. cerevisiae deletion strains, locus YOL147C, strain pex11, hits give low values 0.976 | S. cerevisiae deletion strains, locus YOR001W, strain rrp6, hits give low values 0.931 | S. cerevisiae deletion strains, locus YOR061W, strain CKA2, hits give low values 0.989 | S. cerevisiae deletion strains, locus YOR070C, strain gyp1, hits give low values 1.02 | S. cerevisiae deletion strains, locus YOR080W, strain dia2, hits give low values 0.953 | S. cerevisiae deletion strains, locus YOR083W, strain WHI5, hits give low values 0.973 | S. cerevisiae deletion strains, locus YOR106W, strain vam3, hits give low values 0.902 | S. cerevisiae deletion strains, locus YOR136W, strain idh2, hits give low values 0.984 | S. cerevisiae deletion strains, locus YOR144C, strain elg1, hits give low values 0.992 | S. cerevisiae deletion strains, locus YOR231W, strain MKK1, hits give low values 0.977 | S. cerevisiae deletion strains, locus YOR265W, strain rbl2, hits give low values 0.974 | S. cerevisiae deletion strains, locus YOR290C, strain snf2, hits give low values 1.04 | S. cerevisiae deletion strains, locus YOR316C, strain cot1, hits give low values 1.01 | S. cerevisiae deletion strains, locus YPL051W, strain arl3, hits give low values 0.938 | S. cerevisiae deletion strains, locus YPL078C, strain atp4, hits give low values 0.947 | S. cerevisiae deletion strains, locus YPL106C, strain sse1, hits give low values 1.12 | S. cerevisiae deletion strains, locus YPL240C, strain hsp82, hits give low values 0.996 | S. cerevisiae deletion strains, locus YPL256C, strain CLN2, hits give low values 0.952 | S. cerevisiae deletion strains, locus YPR119W, strain clb2, hits give low values 1 | S. cerevisiae deletion strains, locus YPR141C, strain kar3, hits give low values 0.975 | S. cerevisiae deletion strains, locus YPR167C, strain met16, hits give low values 0.984
